Mdm2-MdmX inh: inhibitors of human Mdm2-MdmX association, primary screen, cell-based, luminescence, split luciferase, SaOS-2, uHTS; 3% of 330,000 active; Protein Mdm4 (Homo sapiens) + E3 ubiquitin-protein ligase Mdm2 (Homo sapiens), …; SaOS-2 split-luciferase Mdm2/MdmX complementation; AID 485346, 2010; inhibition, % at 8 µM;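 active = inhibition of at least 50% at 8 µM in the primary screen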
Beta apoptosis: inhibitors of cytokine-induced beta cell apoptosis, primary screen, luminescence; INS-1E cytokine-induced death, ATP luminescence, 48 h; percent of positive-control rescue, neutral wells zero; 0.8% of 300,000 active; AID 435005, 2010; protection from apoptosis, % (test concentration not listed);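 active = Every replicate reaches about 75%, or at least half do and their mean reaches it too, limit read from the data; inconclusive = At least half of replicates reach the limit but their mean does not; inactive = Under half of replicates reach the limit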;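 note: 0% = cytokine-treated negative control wells and 100% = positive control rescue; higher means more ATP so stronger rescue from cytokine killing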
MPTP block: mitochondrial permeability transition pore inhibitors, primary screen, biochemical, isolated mouse mitochondria, absorbance | Ca2+ swelling absorbance, 30 min | inhibition, % at 10 µM | 1.4% of 360,000 active;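 active = inhibition of 50% or more, scaled per plate between neutral and stimulator controls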;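 note: 0% = DMSO wells given calcium and 100% = 1 mM EGTA wells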
CSC inhib: cancer stem cell viability inhibitors, primary screen, luminescence; cancer stem cell-like cells viability; inhibition, % at 7.5 µM; 1.1% of 300,000 active; AID 2717, 2010; in the data active = inhibition above about 75%; inconclusive = no clear call, values can overlap the other calls; tested in HMLE shEcad cells
Calb FLC: C. albicans growth inhibition with fluconazole, primary screen, CaCi-2 strain, Alamar Blue fluorescence; C. albicans CaCi-2 (fluconazole-resistant clinical isolate) + fluconazole, 48 h; growth inhibition, % (no concentration beside the values); 0.57% of 300,000 active; AID 1979, 2009;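 active = growth inhibition above about 58% in most replicates, limit read from the data, passing the limit was not always enough; inconclusive = exactly half the replicates above a set limit; inactive = most replicates below a set limit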;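 note: all wells also contain fluconazole at 8 µg/ml as a sub-toxic cotreatment; 0% = median of DMSO wells and 100% = median of geldanamycin control wells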
Mdm2-MdmX conf: Mdm2-MdmX complex disruptors, retested hits, confirmation, luminescence, single concentration. 55% of 10,000 active. Mdm2-MdmX binding, luminescent assay. shares compounds with Mdm2-MdmX inh. AID 489028, 2010. inhibition, % at 8 µM; in the data active = inhibition above about 40%
FLuc counter: full-length luciferase signal inhibition, confirmation, counter-screen for Mdm2/MdmX interaction inhibitor project, cell-based, single concentration, SaOS-2. inhibition, % at 8 µM. 77% of 6,200 active. shares compounds with Mdm2-MdmX inh. SaOS-2 full-length luciferase counterscreen, luminescence;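 active = mean inhibition at 8 µM reaching about 37%, which flags the compound as non-specific, limit read from the data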;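 note: p53-null SaOS-2 cells with luciferase driven by a doxycycline-inducible promoter; compound on cells about two nights before reading with doxycycline added after day one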
* hit, by the source's call; ? = inconclusive; / = no result given. Hits are enriched below; roughly 4.8% of the tested compounds scored in any of these assays.

SMILES | Mdm2-MdmX inh | Beta apoptosis | MPTP block | CSC inhib | Calb FLC | Mdm2-MdmX conf | others
COC(=O)C1=C(C(=O)OC)[C@@H]2N(C)c3ccccc3[C@@]23C[C@@H](C(=O)OC)N(C(=O)c2cccs2)C3=N1 | 24 | -7 | 0 | 0 | -11 | /
COc1ccc(-c2n[nH]c3c2CN(C(=O)c2ccc(OC)c(OC)c2)CC3)cc1 | 58* | 4 | 1 | 41 | -7 | 58* | FLuc counter=55*
COc1ccc(-c2ccc(F)cc2)cc1[C@H]1[C@H]2C=CC[C@@H](C)[C@@H]2C(=O)N1Cc1ccccc1 | 61* | -6 | 3 | -6 | -7 | 44* | FLuc counter=50*
CCOC(=O)c1ccc(NC(=O)c2nc[nH]c2C(=O)N[C@H](C)c2ccccc2)cc1 | 60* | 8 | 0 | 46 | -10 | 18
COc1ccc([C@H]2CC(=O)C=C(c3cccc(C(C)C)c3)C2)cc1 | 14 | -3 | 9 | 30 | / | /
COc1ccc(Br)cc1C1CC(=O)C(C)C(c2cc(Br)ccc2OC)N1 (stereo unspecified) | 18 | -2 | -1 | 24 | 3 | /
COc1ccc(-c2ccc(-c3cc(=O)oc4cc(OC)c(OC)c(OC)c34)cc2)cc1OC | 39 | / | 0 | / | / | /
COc1ccc2c(c1O)C(=O)c1ccccc1C2=O | -3 | -2 | / | 7 | -1 | /
Cc1cccc(C)c1-n1nnnc1-c1nc2cc3ccccc3cc2[nH]c1=O | / | / | 3 | / | / | /
CN(C)CCC(=O)N1c2ccccc2Sc2ccc(C(F)(F)F)cc21 | 26 | -3 | 0 | 11 | 3 | /
CC1CCCN(c2ncnc3c2cnn3-c2ccccc2)C1 (stereo unspecified) | 52* | 6 | 2 | 43 | -5 | 52* | FLuc counter=192*
C[C@@]12C(=O)Nc3ccc(F)cc3C(=O)N1[C@H]1c3ccccc3OC[C@@H]1[C@@H]2c1ccccc1 | -11 | 3 | 0 | 21 | / | /
CC(=O)c1ccc(NC(=O)c2onc(C)c2Cl)cc1 | -51 | / | -1 | -8 | 18 | /
CC1(c2nnnn2-c2ccc3c(c2)OCCO3)CCC(=O)N1CC(F)(F)F (stereo unspecified) | / | / | -2 | / | / | /
CC1(C(=O)OCC(=O)NC(=O)c2ccccc2)CC1(Cl)Cl (stereo unspecified) | 16 | -4 | 0 | 11 | 1 | /
COC(=O)c1ccc(NC(=S)NCCc2ccc(OC)cc2)cc1 | 11 | 1 | 8 | -2 | 30 | /
COc1cccc(CCNC(=O)c2cc(COc3ccc(C)c(C)c3)on2)c1OC | / | / | 0 | / | / | /
CCOc1ccc(CCNC(=O)COC(=O)COc2ccc(C#N)cc2)cc1OCC | -24 | -8 | -1 | / | / | /
CC(=O)Nc1ccc(N2CC(C)(C)C2=O)cc1 | 7 | -4 | 0 | -1 | 72* | /
O=C(Nc1cccc(OC(F)(F)F)c1)C1Cc2c(-c3ccccc3Oc3ccccc3)ccnc2O1 (stereo unspecified) | / | / | 2 | / | / | /
Cc1cccc(NC(=O)Cn2cnc3c(oc4ccccc43)c2=O)c1C | 64* | -3 | 2 | -8 | -7 | 0
COc1ccc(CNC(=O)c2ccc3nc(C)c(N(C)Cc4ccc(NC(C)=O)cc4)n3c2)cc1 | / | / | 1 | / | / | /
Cc1[nH]c(C)c(S(=O)(=O)NCC(C)c2ccccc2)c1C(=O)N1CCCCC1 (stereo unspecified) | 13 | -1 | 0 | 7 | -37 | /
COc1ccc(-n2c(O)c(C=Nc3ccccc3)c3ccccc3c2=O)cc1OC | 80* | 14 | 1 | -8 | 1 | 11
CC1(C(=O)Nc2ccc(F)c(Cl)c2)Cc2c(-c3ccc(C(N)=O)cc3)ccnc2O1 (stereo unspecified) | / | / | 1 | / | / | /
SMILES | Mdm2-MdmX inh | Beta apoptosis | MPTP block | CSC inhib | Calb FLC | Mdm2-MdmX conf | others
CCCN(CCC)CCNC(=O)c1cc2c(=O)n(CC)c3ccccc3c2s1 | 71* | 7 | 3 | 0 | 1 | 46* | FLuc counter=69*
CC(C)N1CCc2c(sc(NC(=O)c3ccc(S(=O)(=O)N4CCc5ccccc54)cc3)c2C(N)=O)C1 | 100* | 3 | 16 | 113* | 25 | 30
C[C@H]1C=CC(=O)O[C@H]1c1ccccc1 | 50* | -66 | 0 | -11 | -7 | 8
CCC[C@@H](CN[C@@H](CNC)C(C)C)NCCCCc1ccccc1 | 97* | 10 | 1 | 23 | -14 | 91* | FLuc counter=21
Cc1nnc(Cc2ccccc2)c2n[nH]c(C)c12 | / | / | -1 | / | / | /
Cn1nnnc1Sc1ncnc2scc(-c3ccc(-c4ccccc4)cc3)c12 | 100* | -4 | 1 | / | / | 23
Cc1cccnc1NC(=O)CNC(=O)C12CC3CC(CC(C3)C1)C2 | 14 | -2 | 0 | -7 | 2 | /
Nc1[nH]c(C(=O)c2ccccc2)c(-c2ccccc2Cl)c1C(=O)c1ccccc1 | / | / | 2 | / | / | /
CCCCc1c(C(=O)O)cc(OC)cc1C(=O)O | 18 | -5 | -1 | -5 | 1 | /
Cc1cccc(NC(=O)NCCc2ccc(Cl)cc2)c1 | -5 | -11 | 6 | -8 | -6 | /
Cc1nn2c(N3CCN(C)CC3)cc(C(C)(C)C)nc2c1-c1ccccc1 | 58* | 0 | -6 | 25 | 36 | 41* | FLuc counter=76*
COc1ccccc1CNS(=O)(=O)c1ccc(-c2cnc(C3CC3)o2)cc1 | 54* | 19 | 5 | 65 | 18 | 55* | FLuc counter=66*
CC1=C(C(=O)OC2CCCCCCC2)C(c2cc3c(cc2Br)OCO3)CC(=O)N1 (stereo unspecified) | 78* | 16 | -2 | 118* | 8 | 28
O=C1C=C(c2cc3ccccc3s2)C[C@@H](c2ccc3c(c2)OCO3)C1 | 67* | -17 | 2 | -11 | / | 41* | FLuc counter=101*
COc1ccc(CN2C[C@@H](CO)O[C@@H](n3cnc4c(N5CCN(CCO)CC5)ncnc43)C2)cc1 | / | / | 0 | / | / | /
COc1ccc(/C=N/c2oc(-c3ccccc3)cc2C#N)cc1 | -9 | -2 | 2 | -2 | 5 | /
N#CC1(c2ccc(NC(=O)c3ccccc3)cc2)CCCC1 | / | 11 | 1 | 18 | 33 | /
CC(=O)NCc1ccc(C(=O)CSc2nnc(C3CC3)n2C2CC2)cc1 | -1 | -8 | -1 | -13 | / | /
Cc1ccc2nc(SCC(=O)Nc3cc(C(F)(F)F)ccc3N3CCOCC3)[nH]c2c1 | 84* | 45 | -1 | 62 | -1 | 65* | FLuc counter=91*
COc1ccc(-n2nc(C(=O)NCc3ccco3)c3c4ccccc4n(C)c3c2=O)cc1Cl | 57* | 5 | -2 | -1 | -3 | 1
